# Results: PubChem BioAssay (NCATS)
# Values joined by “and” are separate entries in the source; they are usually repeats but may differ in a detail not shown here. Identical values can stand only once. Inconclusive results are not listed. Active and inactive are the calls of the source. The call rests on the fitted dose curve; in most records, active means well fitted curve in the direction sought with a large enough effect; inconclusive means small, poorly fitted or top-dose-only effect, or another doubt; inactive means no such curve, though single readings can be large; an effect the other way counts as inactive or inconclusive.
# Columns and labels:
# Furin (Homo sapiens) = Furin (Homo sapiens) (UniProt P09958); assay: Furin counterscreen qHTS for Zika virus inhibitors (AID 1347149);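 further: purified recombinant full-length human furin enzyme at 5 nM; fluorescence gain from furin cutting a BOC-RVRR-AMC peptide substrate over 15 min; top concentration of the series differs between compounds; plate controls were no-inhibitor control for no effect and no-enzyme control for full effect; nearly all actives have a fitted effect of over 70% in size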
# Summary of the method: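 Fluorogenic cleavage of BOC-RVRR-AMC (2 microM final, Km ~15 µM) was monitored (ex 340, em 450 nm) at 37C after 15 min RT preincubation of 5 nM furin with compounds in HEPES pH 7.0 buffer with CaCl2 and Triton X-100. Percent inhibition was fitted to a 4-parameter Hill curve.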
# [1] = Confirmatory screen GU Rhodamine qHTS for Zika virus inhibitors qHTS (AID 1347157); further: nearly all actives have a fitted effect of over 70% in size; further: potency means the concentration at half of the fitted maximal effect;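 on activity change, negative = inhibition: plate controls were no-inhibitor wells for no effect and no-enzyme wells for full effect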
# Text: Avindra Nath, Ph.D., National Institute of Neurological Disorders and Stroke (NINDS), Bethesda, MD
# Radhakrishnan Padmanabhan, Ph.D., Georgetown University (GU), Washington D.C.
# Zika Virus causes congenital defects, including microcephaly and is associated with Guillain-Barre syndrome, eningoencephalitis and myelitis in infected adult. […] Using a target-based approach, we hope to establish a screening paradigm to uncover novel, cell-active NS2B-NS3 protease (Zika Virus) specific inhibitors from NCATS' collection of small molecules using qHTS.
# Four assay panel was created to identify potential Zika Virus inhibitors. Namely, (1) GU unlinked NS2B-NS3 AMC tagged protease qHTS, (2) GU unlinked NS2B-NS3 Rhodamine tagged protease qHTS, (3) NINDS linked NS2B-NS3 AMC tagged protease qHTS, (4) NINDS linked NS2B-NS3 Rhodamine tagged protease qHTS. Active compounds were re-acquired and re-screened to confirm inhibition. Inhibitors were further screened against various confirmatory and counterscreens in dose response format.
# Early Translation Branch (ETB)
# National Center for Advancing Translational Sciences (NCATS), Rockville, MD
# National Institute of Health (NIH), Bethesda, Maryland
# Padmanabhan lab provided the NS2B hydrophilic domain and NS3 protease domain in a noncovalent complex used for the unlinked assay. Control compound aprotinin is obtained from Thermo Scientific (#78432; Waltham, Massachusetts). Rhodamine110 substrate ([N-Cbz]-Nle-Lys-Arg-Arg-Rhod110-Arg-Arg-Lys-Nle-[N-Cbz]) was purchased from either Genscript or Bachem.
# 1536-well Protease (Rhodamine110 Substrate) Assay:
# Briefly, 3 microL of enzyme (25 nM final concentration), in assay buffer (10 mM Tris-HCl pH 8.0 with 0.01% Tween 20) were dispensed into a 1,536-well solid-bottom black plate (Greiner Bio One, Monroe, NC). Twenty-three nL of compounds (final concentration range 7.28 nM to 114 microM) or control Aprotinin (final concentration range 3.47 nM to 114 microM) were transferred via Wako Pin-tool (Wako Automation, Richmond, VA). Samples were incubated (room temperature, protected from light) for 15 minutes followed by a 1 microL Rhodamine110 substrate addition (1.5 microM final concentration). Plates were then immediately read on a ViewLux High-throughput CCD imager (PerkinElmer, Waltham, MA) equipped with FITC fluorescence optics (480(20) nm excitation, 540(25) nm emission), then incubated (room temperature, protected from light) for 15 minutes (~15% conversion). The change in fluorescence intensity over the 15-minute reaction period was normalized against no-inhibitor and no-enzyme controls and the resulting percent inhibition data were fitted to a 4-parameter Hill equation. Aprotinin was used as intraplate control.
# [2] = Confirmatory screen NINDS Rhodamine qHTS for Zika virus inhibitors (AID 1347161); further: nearly all actives have a fitted effect of over 60% in size; further: potency means the concentration at half of the fitted maximal effect;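 on activity change, negative = inhibition: purified Zika NS2B-NS3 protease with linked NS2B cofactor domain and Rhodamine110 peptide substrate; series mostly up to about 110 µM; plate controls were no-inhibitor control for no effect and no-enzyme control for full effect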
# Summary of the method: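 Rhodamine110-peptide cleavage (1.5 µM substrate) by 25 nM linked NS2B-NS3 enzyme at pH 8.0 (Tris, Tween 20), after 15 min RT preincubation with compounds; 15-min fluorescence change normalized to controls and Hill-fitted.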
# [3] = system: Zika virus NS2B-NS3 protease (linked construct); assay: Primary screen NINDS Rhodamine qHTS for Zika virus inhibitors (AID 1347160); further: nearly all actives have a fitted effect of over 55% in size; further: potency means the concentration at half of the fitted maximal effect; on activity change, negative = inhibition: on the % scale 0 is the no-effect control and ±100 the full control effect
# Summary of the method: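 Purified linked NS2B-NS3 protease (NS2B hydrophilic domain joined to NS3 protease by flexible linker), 25 nM in 10 mM Tris-HCl pH 8.0, 0.01% Tween 20. Compounds titrated, 15 min preincubation at room temperature; 1.5 microM Rhodamine110 substrate, FITC fluorescence change over 15 min.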
# [4] = system: Zika virus NS2B-NS3 protease; assay: Primary screen GU AMC qHTS for Zika virus inhibitors (AID 1347154);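 further: 0% = no-inhibitor control and -100% = no-enzyme control; nearly all actives have a fitted effect of over 70% in size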
# Summary of the method: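 Unlinked Zika NS2B hydrophilic domain–NS3 protease complex at 25 nM in 10 mM Tris-HCl pH 8.0, 0.01% Tween 20, with an AMC peptide substrate. Fluorescence change (340/450 nm) over 15 min at room temperature, normalized to controls, fitted to 4-parameter Hill.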
# [5] = ZIKV-mCherry secondary qHTS for Zika virus inhibitors (AID 1347158); further: top concentration of the series differs between compounds
# Summary of the method: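 After overnight seeding at 37 °C, Vero cells receive compound and then ZIKV-mCherry (MOI 1). Following 48-72 h infection, cells are fixed, counterstained with Hoechst, and imaged; percent infected cells is derived from an mCherry intensity cut-off of 450 RFU.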
# [6] = system: Zika virus NS2B-NS3 protease (linked); assay: 384 well plate NINDS AMC confirmatory qHTS for Zika virus inhibitors (AID 1347163); conditions: Recombinant NS2B-NS3 protease, Ac-VKTGKR-AMC fluorescence; further: potency means the concentration at half of the fitted maximal effect; nearly all actives have a fitted effect of over 50% in size
# Summary of the method: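 Linked protease 5/30/60 nM final; cpds up to 1 mM final, ~15 min preinc. Substrate Ac-VKTGKR-AMC 30 microM final. RT, dark, 25 min; FI ex 355/em 460; normalized to no-enzyme/no-inhibitor ctrls.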
# [7] = system: Zika virus NS2B-NS3 protease (linked construct); assay: 384 well plate NINDS Rhodamine confirmatory qHTS for Zika virus inhibitors (AID 1347164); conditions: rhodamine-110 peptide substrate fluorescence;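 further: fluorescence from protease cleavage of Ac-LKRR-rhodamine 110 substrate; potency means the concentration at half of the fitted maximal effect; nearly all actives have a fitted effect of over 65% in size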
# Summary of the method: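 Linked protease at a final 5 nM, 30 nM or 60 nM was preincubated ~15 min with compounds, then given 10 microM Ac-LKRR-Rhodamine 110. Fluorescence (ex 485/em 538 nm) after 25 min in the dark at room temperature.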
# [8] = system: Zika virus NS2B-NS3 protease (linked construct); assay: Confirmatory screen NINDS AMC qHTS for Zika virus inhibitors (AID 1347152); conditions: Purified linked NS2B-NS3, AMC substrate fluorescence; further: potency means the concentration at half of the fitted maximal effect; nearly all actives have a fitted effect of over 70% in size
# Summary of the method: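 Purified NS2B-NS3 protease with NS2B hydrophilic domain linked to NS3 protease domain by flexible linker, 1 nM final in 10 mM Tris-HCl pH 8.0, 0.01% Tween 20. Compounds preincubated 15 min, room temperature; Bz-Nle-KRR-AMC 10 microM (Km 18.3 µM); 15-min fluorescence change, 4-parameter Hill fit.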
# [9] = system: Zika virus NS2B-NS3 protease (unlinked complex); assay: Primary screen GU Rhodamine qHTS for Zika virus inhibitors: Unlinked NS2B-NS3 protease assay (AID 1347159); further: nearly all actives have a fitted effect of over 60% in size; further: potency means the concentration at half of the fitted maximal effect; on activity change, negative = inhibition: on the % scale 0 is the no-effect control and ±100 the full control effect
# Summary of the method: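 Noncovalent NS2B hydrophilic domain–NS3 protease domain complex (25 nM) preincubated 15 min at room temperature with compounds (up to 114 microM) in 10 mM Tris-HCl pH 8.0, 0.01% Tween 20; 1.5 microM Rhodamine110 substrate added, fluorescence change over 15 min fitted to Hill equation.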
# Chain of Furin (Homo sapiens) (P09958 whole entry, looked up): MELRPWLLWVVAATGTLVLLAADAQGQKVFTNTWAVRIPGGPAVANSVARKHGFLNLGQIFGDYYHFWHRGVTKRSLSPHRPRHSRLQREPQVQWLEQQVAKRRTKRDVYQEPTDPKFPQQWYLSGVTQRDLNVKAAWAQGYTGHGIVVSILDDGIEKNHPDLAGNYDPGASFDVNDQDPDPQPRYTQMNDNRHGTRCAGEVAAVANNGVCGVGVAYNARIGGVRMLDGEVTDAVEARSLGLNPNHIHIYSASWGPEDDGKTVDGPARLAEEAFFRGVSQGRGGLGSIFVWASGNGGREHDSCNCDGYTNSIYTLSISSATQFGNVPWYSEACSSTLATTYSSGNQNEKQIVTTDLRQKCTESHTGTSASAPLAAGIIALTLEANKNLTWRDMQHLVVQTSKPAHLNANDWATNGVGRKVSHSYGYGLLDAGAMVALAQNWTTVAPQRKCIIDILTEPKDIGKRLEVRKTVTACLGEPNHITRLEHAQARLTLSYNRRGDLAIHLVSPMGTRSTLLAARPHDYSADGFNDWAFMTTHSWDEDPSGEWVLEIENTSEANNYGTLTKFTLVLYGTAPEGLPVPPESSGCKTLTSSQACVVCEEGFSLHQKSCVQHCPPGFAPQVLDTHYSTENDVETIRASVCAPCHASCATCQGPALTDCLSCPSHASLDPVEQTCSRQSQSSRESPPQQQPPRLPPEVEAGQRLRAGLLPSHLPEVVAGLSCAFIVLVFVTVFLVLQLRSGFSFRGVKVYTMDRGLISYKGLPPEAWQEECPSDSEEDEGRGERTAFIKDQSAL
structure (smiles),measurement,setting,value
CC(C)(C)CC(C)(C)c1cc(Cc2cc(C(C)(C)CC(C)(C)C)cc(-n3nc4ccccc4n3)c2O)c(O)c(-n2nc3ccccc3n2)c1,outcome,Furin (Homo sapiens),inactive
same,Potency,[1],inactive
same,Potency,[2],inactive
C[C@]12CC[C@@H]3c4ccc(OC(=O)c5ccccc5)cc4CC[C@H]3[C@@H]1CC[C@@H]2O,Potency,[3],inactive
O=C(O)CCC/C=C\C[C@@H]1[C@@H](/C=C/[C@@H](O)COc2cccc(Cl)c2)[C@H](O)C[C@@H]1O,outcome,[4],inactive
Cc1cc(-c2ccc(N=Nc3c(S(=O)(=O)O)cc4cc(S(=O)(=O)O)cc(N)c4c3O)c(C)c2)ccc1N=Nc1c(S(=O)(=O)O)cc2cc(S(=O)(=O)O)cc(N)c2c1O,Potency,[1],2.24 µM (active)
same,outcome,[5],inactive
same,Potency,[2],2.24 µM (active)
same,Potency,[6],20 µM (active)
same,Potency,[7],7.94 µM (active)
O=C(O)Cc1cc(I)c(Oc2ccc(O)c(I)c2)c(I)c1,outcome,Furin (Homo sapiens),inactive
same,Potency,[8],15.6 µM (active)
same,Potency,[1],2.21 µM (active) and 10 µM (active)
same,Potency,[9],7.08 µM (active)
same,Potency,[3],3.16 µM (active)
same,Potency,[2],2.21 µM (active) and 7.94 µM (active)
same,Potency,[6],2.82 µM (active)
same,Potency,[7],3.16 µM (active)
CC/C=C\C/C=C\C/C=C\CCCCCCCC(=O)O,"activity change, negative = inhibition",[4],-0.651% [at 6.83 µM] (inactive)
CC(=O)Nc1ccc(NC(=S)NC(=O)c2ccc(C(C)(C)C)cc2)cc1,Potency,[9],inactive
same,Potency,[3],inactive
COc1ccc(C[C@H](C)NC[C@@H](O)c2ccc(O)c(NC=O)c2)cc1,outcome,[4],inactive
same,Potency,[9],inactive
same,Potency,[3],inactive
C=C1CC[C@H](O)CC1=C/C=C1\CCC[C@]2(C)[C@@H]([C@H](C)/C=C/[C@H](C)C(C)C)CC[C@@H]12,Potency,[9],11.2 µM (active)
same,Potency,[3],12.6 µM (active)
